This is a sample that favours compounds with a hit; in the whole collection about 6.6% have one here.
MPTP inh: permeability transition pore inhibition; isolated mouse mitochondria, Ca2+ swelling absorbance, 30 min; 360,000 compounds, 1.4% hits; inhibition, % at 10 µM;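 active means inhibition of 50% or more, scaled per plate between neutral and stimulator controls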;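 further: 0% = DMSO wells given calcium and 100% = 1 mM EGTA wells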
CSC inhib: blocks cancer stem cells; inhibition, % at 7.5 µM; cancer stem cell-like cells viability, luminescence; 300,000 compounds, 1.1% hits; AID 2717; in the data active means inhibition above about 75%; tested in HMLE shEcad cells
Mdm2-MdmX inh: inhibitors of human Mdm2/MdmX interaction | O15151+Q00987 | SaOS-2 split-luciferase Mdm2/MdmX complementation, luminescence | inhibition, % at 8 µM | 330,000 compounds, 3% hits | AID 485346;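 active means inhibition of at least 50% at 8 µM in the primary screen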
Beta apoptosis: blocks beta cell apoptosis; INS-1E cytokine-induced death, ATP luminescence, 48 h; percent of positive-control rescue, neutral wells zero; AID 435005; protection from apoptosis, % (test concentration not listed); 300,000 compounds, 0.8% hits;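 active means Every replicate reaches about 75%, or at least half do and their mean reaches it too, limit read from the data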;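 further: 0% = cytokine-treated negative control wells and 100% = positive control rescue; higher means more ATP so stronger rescue from cytokine killing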
Gli-Sufu antag: antagonists of Gli-Sufu signaling | Sufu-KO-LIGHT fibroblasts, Gli luciferase reporter luminescence | inhibition, % at 5 µM | 340,000 compounds, 0.74% hits | AID 588413;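 active means inhibition above about 55%, limit read from the data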;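 further: 0% = DMSO-treated cells and 100% = wells with medium but no cells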
NR3A LBD binder: NR3A (human) ligand-binding domain modulation; NR3A LBD differential scanning fluorimetry, Tm shift; 0% = protein alone, 100% = glycine-bound protein; Tm shift relative to glycine control, % at 25 µM; 340,000 compounds, 2.5% hits; AID 1259313;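 active means melting temperature shift of at least 10% of the positive control shift, at one fixed dose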
Starred values were filed as active, the others as inactive; nt = no result given.

SMILES	MPTP inh	CSC inhib	Mdm2-MdmX inh	Beta apoptosis	Gli-Sufu antag	NR3A LBD binder
O=C(O)c1ccc(N/N=C/C2=Cc3ccccc3OC2)cc1	0.6	13.3	-109.3	-6.7	-31.5	-9.9
CCOc1ccc(Br)cc1S(=O)(=O)Nc1ccc(NC(=O)c2ccccc2C)cc1	0.6	6.1	4.8	2.7	-4.4	-3.7
Cc1cccc(N=N/C(=C\O)C(=O)c2cccs2)c1	2.1	91.6*	39.8	12.7	-2.4	0.8
CCOc1ccc(NC(=O)CNc2ccc(C)cc2Cl)cc1	11.2	10.2	-19.6	0.4	-18.1	34.0*
COc1ccc(NC(=O)c2cc3ccc(O)cc3o/c2=N\O)cc1	0.1	75.4*	-28.3	nt	-53.5	35.8*
Cc1ccc(S(=O)(=O)N2C[C@H]3C(=O)C[C@@H](c4ccccc4)N(S(=O)(=O)c4ccc(C)cc4)[C@H]3C[C@H]2c2ccccc2F)cc1	-0.3	nt	nt	nt	nt	nt
COc1ccc(/C=N/NC(=O)c2c(C)nnn2-c2nonc2N)cc1OC	0.6	-7.8	33.6	2.3	-11.2	19.4*
C=Cc1cccc(NC(=O)c2ccc(NC(=O)c3ccco3)cc2)c1	-1.2	4.1	4.8	10.5	31.0	31.1*
Cc1ccc(NC(=O)c2cc(-c3cc(Cl)ccc3O)n[nH]2)cc1C	5.0	5.7	18.2	-3.4	5.8	29.2*
CCn1c(COc2ccccc2)nnc1SCC(=O)NC1CC1	0.6	-0.5	13.7	-8.8	-3.5	3.9
COc1ccc(NC(=O)[C@@H]2CC=C[C@@H]3CCN(C4CCCCC4)C(=O)[C@@H]32)cc1	0.8	-9.9	-10.4	-4.6	-7.0	11.5*
Cc1cccc(N2C(=O)N3[C@@H]4c5ccccc5OC[C@@H]4[C@@H](c4ccccc4)[C@@]3(C)C2=O)c1	0.3	-3.5	30.6	-1.4	-6.1	-1.8
COc1ccccc1N1CCN(C(=O)Cn2nc3n(C)c4ccccc4n3c(=O)c2=O)CC1	nt	2.0	6.6	-3.1	nt	nt
C=CCN(Cc1nc(-c2ccccc2)no1)C(=O)c1ccoc1C	-1.6	-2.6	-10.6	-1.6	-10.2	14.1*
CCOCCCNC(=O)c1cc2c(-c3ccc(Cl)cc3)nn(C)c2s1	-1.5	13.7	19.1	-0.5	-4.9	-12.7
COc1ccc(/C=C/c2c(-c3ccc(OC)cc3)sc3cc(OC)c(OC)cc23)cc1	0.5	nt	16.9	nt	5.4	-0.5
O=C(N/C(=C/c1cccc(Br)c1)c1nc(=S)[nH][nH]1)c1ccccc1	2.9	31.0	20.7	-8.9	7.3	22.1*
CC(O)CNc1nc2sc3c(c2c(=O)n1Cc1ccco1)CCCCC3 (stereo unspecified)	3.3	57.3	-25.4	90.5*	-13.8	-9.8
Cc1ccc(F)cc1NC(=O)C12CC3CC(C1)CC(n1cnc([N+](=O)[O-])n1)(C3)C2	0.6	-9.2	4.0	0.9	4.3	0.8
COc1ccc(NS(=O)(=O)c2cc(OC)ccc2OC)cc1	-2.5	3.4	-1.0	-2.5	-2.4	-3.7
O=c1c(-c2c(O)cc(O)c3c2O[C@H](c2ccc(O)cc2)CC3)c(-c2ccc(O)cc2)oc2cc(O)cc(O)c12	-0.1	nt	22.5	1.6	-9.3	1.1
CCC(C)Nc1nc2c(c(=O)n(C)c(=O)n2C)n1Cc1ccc(Cl)cc1 (stereo unspecified)	-0.6	2.1	-6.7	3.1	nt	2.6
CC(C)(C)C1CCc2onc(C(=O)Nc3cccnc3)c2C1 (stereo unspecified)	-1.3	2.6	34.0	-3.6	20.9	-3.1
Cc1ccc(S(=O)(=O)/C(C#N)=C/c2c[nH]c3ccccc23)cc1	7.1	4.6	8.0	-6.8	3.4	13.1*
COc1ccc(C(=O)N2CCCC(Nc3ccc(C)c(C)c3)C2)c(OC)n1 (stereo unspecified)	0.3	-14.5	23.6	-4.8	-8.5	31.7*
SMILES	MPTP inh	CSC inhib	Mdm2-MdmX inh	Beta apoptosis	Gli-Sufu antag	NR3A LBD binder
c1ccc(CSC2=NNC(c3ccccn3)S2)cc1 (stereo unspecified)	3.6	124.6*	40.8	51.9	3.1	1.2
Cc1ccc(NC(=O)[C@H](C)NC(=O)C2CCN(C(=O)[C@@H](N)CC(C)C)CC2)cc1	1.2	-13.4	6.0	1.6	11.1	5.2
CCc1nnc(SCC(=O)Nc2ccc(NC(C)=O)cc2)n1-n1cccc1	-1.4	9.0	24.2	nt	28.1	18.1*
Cn1ncc(N=Cc2ccc([N+](=O)[O-])cc2)c1C(=O)Nc1ccccc1	0.3	-16.9	11.2	nt	-8.4	13.8*
O=C(Nc1nc(-c2ccccc2)cs1)c1ccco1	1.8	1.1	-49.0	1.9	-40.7	-21.5
CCOc1ccc2nc(N3C(=O)CNC3=S)sc2c1	3.7	22.8	-5.9	19.7	-53.0	17.0*
COc1ccc(CCNC(=O)c2cccs2)cc1	0.1	2.0	-3.6	2.0	-15.9	30.9*
C/C(CCN1CCc2nc(-c3ccccc3)c(-c3ccccc3)cc2C1)=N\O[C@@H](C)c1cc(-c2c(C)cc(C)cc2C)no1	2.2	78.3*	32.6	35.5	22.8	-1.2
Cc1ccccc1NC(=S)NCCc1c[nH]c2ccccc12	2.2	6.5	12.2	-2.1	-3.8	-10.0
COc1ccc(-c2oc3c(c2C#CC2(O)CCCCC2)C(OC(C)=O)CCC3)cc1 (stereo unspecified)	0.6	nt	nt	nt	nt	nt
Cc1ccc(NC(=O)c2ccccc2OCC(=O)c2ccccc2)cc1	7.2	-16.5	16.1	4.6	-2.4	10.4*
O=C(c1ccccc1Br)N1CCc2c([nH]c3ccccc23)C1	3.4	-11.3	-19.0	-7.7	8.4	-2.7
O=C1C(CCS(=O)c2ccccc2)C(=O)N(c2ccccc2)N1c1ccccc1 (stereo unspecified)	-3.6	-16.9	11.5	1.3	-0.6	17.0*
C/C(=N\Nc1cccc([N+](=O)[O-])c1)c1ccccc1O	1.3	12.3	-85.5	13.5	6.7	30.6*
Nc1nonc1-n1nnc(C(=O)N/N=C/c2ccc(OCc3ccccc3F)cc2)c1CNc1ccccc1	-1.5	18.4	19.0	2.4	nt	34.0*
Cc1ccc(S(=O)(=O)Nc2cc(=O)[nH]c(SCc3ccc(Cl)cc3)n2)cc1	7.5	20.8	nt	-10.9	-2.0	11.3*
COc1ccc(N=c2cc(-c3ccc(OC)cc3)oc3ccccc23)cc1	26.7	-4.2	7.9	22.5	11.2	-14.1
OC(c1ccccc1)(c1nc(-c2cccc3cccnc23)cs1)C(F)(F)F (stereo unspecified)	1.8	nt	nt	nt	nt	nt
Nc1nonc1-n1nnc(C(=O)N/N=C/c2ccccc2)c1CSc1ccc(Cl)cc1	9.3	2.2	16.0	-3.6	-2.4	29.7*
Nc1nc(Nc2cccc(F)c2)nc2ccccc12	0.7	2.4	-236.1	25.4	-55.4	26.5*

From PubChem
